Here are results for twelve compounds from PubChem BioAssay.

Activity calls are given as the source filed them.

Experiment [1] can be described thus: E. coli DRC41 culture turbidity changes, primary screen, E. coli filamentation inducer project, strain DRC41, OD650, 48 h (AID 1152).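 Note: E. coli MC1000 strain DRC41 lacking acrAB efflux pump and sulA.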 The settings on record: E. coli DRC41 (acrAB sulA), higher = more signal, called active from +8 up or from −8 down.
Experiment [2] is described as follows: small-molecule binders of probe aLefty1, primary screen, biochemical, small-molecule microarray, 635/667 nm fluorescence (AID 1153).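 Note: score merges spot fluorescence with signal-to-noise ratio from the scanned slide images.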 The settings on record: higher = more signal.
Experiment [3] can be described thus: PSAC antagonists in infected red cells, primary screen, cell-based, P. falciparum Indochina, OD700, 1 h (AID 1154). The settings on record: P. falciparum Indochina infected RBC osmotic lysis, higher = more signal, called active from +8 up or from −8 down.
Experiment [4] can be described thus: PSAC antagonists in infected red cells, primary screen, cell-based, P. falciparum Indochina, OD700, 2 h (AID 1155).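 Note: lysis reports solute entry through the parasite surface anion channel PSAC; channel blockers reduce lysis of infected cells.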 The settings on record: P. falciparum Indochina infected erythrocytes, osmotic lysis OD700; higher = more signal, called active from +8 up or from −8 down.
The nature of experiment [5]: osmotic lysis modulators in infected erythrocytes, primary screen, PSAC antagonist project, cell-based, P. falciparum Indochina, OD700, 3 h (AID 1156). Particulars: higher = more signal, called active from +8 up or from −8 down.
Experiment [6] can be described thus: PSAC antagonists in infected red cells, primary screen, cell-based, P. falciparum Indochina, OD700, 18 h (AID 1157). The settings on record: P. falciparum Indochina infected erythrocytes, osmotic lysis OD700, 18 h; higher = more signal, called active from +8 up or from −8 down.
Experiment [7] can be described thus: modulators of S6 phosphorylation in cells, primary screen, cell-based, A549, cytoblot, luminescence, serum-stimulated (AID 1158).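 Note: serum-stimulated A549 lung adenocarcinoma cells; signal is phosphorylated S6 detected by cytoblot immunostaining with HRP secondary.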 Particulars: A549 phospho-S6 cytoblot, 5 h, higher = more signal.
Experiment [8] addresses NADPH oxidase 2 (Homo sapiens) (UniProt P04839). The experiment is described as follows: NOX2-dependent H2O2 signal modulators, primary screen, NOX inhibitor project, cell-based, HEK293-NOX2, PMA-stimulated, Amplex Red fluorescence (AID 1159). Note: test concentration not given here. Particulars: 45 min, higher = more signal, called active from +8 up or from −8 down.
In experiment [9] the target is NADPH oxidase 4 (Homo sapiens) (UniProt Q9NPH5). The experiment is described as follows: NOX4-dependent H2O2 signal modulators, primary screen, NOX inhibitor project, cell-based, HEK293-NOX4, tetracycline-induced, Amplex Red fluorescence (AID 1160). Particulars: 45 min, higher = more signal, called active from +8 up or from −8 down.
Experiment [10] deals with NADPH oxidase 5 (Homo sapiens) (UniProt Q96PH1). The experiment is described as follows: NOX5-dependent H2O2 signal modulators, primary screen, NOX inhibitor project, cell-based, HEK293-NOX5, Amplex Red fluorescence (AID 1161). Particulars: HEK293-NOX5, ionomycin, 45 min, higher = more signal.
Sequence of NADPH oxidase 5 (Homo sapiens) (Q96PH1 whole entry, looked up): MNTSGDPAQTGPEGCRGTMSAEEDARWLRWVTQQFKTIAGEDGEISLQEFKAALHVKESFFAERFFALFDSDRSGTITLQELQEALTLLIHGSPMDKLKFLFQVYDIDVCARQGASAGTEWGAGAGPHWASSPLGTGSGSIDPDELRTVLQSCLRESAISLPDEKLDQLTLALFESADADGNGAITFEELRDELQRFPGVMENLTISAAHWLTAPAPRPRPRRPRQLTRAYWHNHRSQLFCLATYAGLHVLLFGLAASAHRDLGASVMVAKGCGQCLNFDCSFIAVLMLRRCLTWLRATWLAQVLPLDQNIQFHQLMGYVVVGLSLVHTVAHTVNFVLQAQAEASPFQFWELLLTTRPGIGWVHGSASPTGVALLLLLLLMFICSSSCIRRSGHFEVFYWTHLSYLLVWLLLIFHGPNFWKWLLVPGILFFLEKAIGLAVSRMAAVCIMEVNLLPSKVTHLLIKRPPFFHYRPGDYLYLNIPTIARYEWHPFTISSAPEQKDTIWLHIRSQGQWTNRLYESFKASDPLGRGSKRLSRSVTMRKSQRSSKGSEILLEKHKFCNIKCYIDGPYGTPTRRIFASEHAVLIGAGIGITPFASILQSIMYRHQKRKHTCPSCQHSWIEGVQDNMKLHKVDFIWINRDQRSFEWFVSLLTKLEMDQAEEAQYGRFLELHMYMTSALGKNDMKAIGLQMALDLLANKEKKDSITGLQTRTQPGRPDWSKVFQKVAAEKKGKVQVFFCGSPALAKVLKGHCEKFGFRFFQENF

Sequence of NADPH oxidase 4 (Homo sapiens) (Q9NPH5 whole entry, looked up): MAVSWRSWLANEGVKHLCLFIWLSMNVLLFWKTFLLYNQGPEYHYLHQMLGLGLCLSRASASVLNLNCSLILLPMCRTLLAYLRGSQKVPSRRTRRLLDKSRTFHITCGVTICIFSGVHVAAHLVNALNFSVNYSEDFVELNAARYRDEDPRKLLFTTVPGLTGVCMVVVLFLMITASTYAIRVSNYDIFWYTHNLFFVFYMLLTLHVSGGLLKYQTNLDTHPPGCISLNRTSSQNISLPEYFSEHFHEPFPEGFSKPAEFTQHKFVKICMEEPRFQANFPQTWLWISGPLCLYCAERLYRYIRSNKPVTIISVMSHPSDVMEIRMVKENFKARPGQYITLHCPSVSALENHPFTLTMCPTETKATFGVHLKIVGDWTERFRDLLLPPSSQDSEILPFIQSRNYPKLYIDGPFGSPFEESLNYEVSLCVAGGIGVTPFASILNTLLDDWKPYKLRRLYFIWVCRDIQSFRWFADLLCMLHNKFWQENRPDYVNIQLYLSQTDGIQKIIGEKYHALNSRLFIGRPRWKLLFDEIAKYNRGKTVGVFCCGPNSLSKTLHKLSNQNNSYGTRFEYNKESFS
Sequence of NADPH oxidase 2 (Homo sapiens) (P04839 whole entry, looked up): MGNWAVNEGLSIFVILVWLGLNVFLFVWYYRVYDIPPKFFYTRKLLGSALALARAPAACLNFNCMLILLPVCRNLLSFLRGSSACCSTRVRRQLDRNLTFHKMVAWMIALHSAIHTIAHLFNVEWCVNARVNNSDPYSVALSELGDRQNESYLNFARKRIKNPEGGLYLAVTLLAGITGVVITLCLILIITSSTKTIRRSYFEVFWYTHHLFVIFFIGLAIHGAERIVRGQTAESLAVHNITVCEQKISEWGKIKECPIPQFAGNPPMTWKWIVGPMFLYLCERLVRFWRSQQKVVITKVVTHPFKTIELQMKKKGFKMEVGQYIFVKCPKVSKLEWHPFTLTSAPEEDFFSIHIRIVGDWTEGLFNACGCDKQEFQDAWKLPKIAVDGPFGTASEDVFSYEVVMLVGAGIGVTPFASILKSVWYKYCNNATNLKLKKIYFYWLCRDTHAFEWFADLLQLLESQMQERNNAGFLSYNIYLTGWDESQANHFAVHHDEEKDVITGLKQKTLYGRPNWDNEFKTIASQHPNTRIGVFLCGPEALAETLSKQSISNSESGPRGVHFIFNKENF

On to `COc1cc2c(cc1OC)CN(C(=O)[C@H]1[C@@H]3C(=O)O[C@@H](c4ccccc4)[C@@H](c4ccccc4)N3[C@@H](c3ccc(OCCO)cc3)[C@]13C(=O)Nc1ccc(C#CCCO)cc13)CC2`, for which the z-score was 0.0836 (inactive) in experiment [1]; 2.66 (inactive) in experiment [3]; 1.8 (inactive) in experiment [4]; 0.796 (inactive) in experiment [5]; 0.802 (inactive) in experiment [6]; 0.142 in experiment [7]. Further, the z-score was 1.46 (inactive) in experiment [8], 0.798 (inactive) in experiment [9] and 1.66 in experiment [10]. The compound also yielded a composite z-score in experiment [2] of 0.433.
With `C[C@@H]1ON(c2ccc(C(=O)OC(C)(C)C)cc2)[C@H](c2ccc(Br)cc2)[C@H]1C(=O)N1C(=O)OC[C@H]1Cc1ccccc1`, the z-score was 0.351 (inactive) in [1]; 0.393 (inactive) in experiment [3]; 0.358 (inactive) in [4]; -0.65 (inactive) in experiment [5]; 0.428 (inactive) in experiment [6]; 0.479 in experiment [7]. Moreover, the z-score is -0.495 (inactive) in [8], 0.0298 (inactive) in experiment [9] and 0.191 in experiment [10]. The same compound registered a composite z-score in [2] of -0.0241.
`NCCCCCCNC(=O)[C@@H]1C[C@@H]2C(=O)N3CCC[C@H]3C(=O)N2[C@@H]1c1ccc(O)cc1`: the z-score is -1.12 (inactive) in [1]; 1.67 (inactive) in experiment [3]; 0.026 (inactive) in experiment [4]; -0.653 (inactive) in experiment [5]; 0.105 (inactive) in experiment [6]; -0.164 in [7]. In addition, the z-score in [8] was 0.162 (inactive); in experiment [9] it was 0.116 (inactive); in experiment [10], -0.515. Besides, in experiment [2], the composite z-score was -0.508.
Consider `CCCC=C(CCC)[C@@H](NP(=O)(c1ccccc1)c1ccccc1)c1ccc(C(F)(F)F)cc1`, for which the z-score in experiment [1] was -1.5 (inactive); in experiment [3] it was -0.56 (inactive); in experiment [4], -0.647 (inactive); in [5], -0.309 (inactive); in [6], -1.24 (inactive); in [7], 0.828. Moreover, the z-score in experiment [8] is 0.147 (inactive); in experiment [9], 1.46 (inactive); in experiment [10], 1.81. In experiment [2], this compound gave a composite z-score of -0.485.
Turning to `CC(=O)N1Cc2ccccc2C[C@]2(N=C(c3ccc(OCCCO)cc3)O[C@@H]2c2ccccc2)C1=O`, the z-score in [1] was 1.23 (inactive); in [3], 26 (active); in experiment [4], 16.1 (active); in experiment [5], 1.17 (inactive); in experiment [6], 3.32 (inactive); in experiment [7], 0.463. Also, the z-score was -1.31 (inactive) in experiment [8], 0.13 (inactive) in experiment [9] and -1.9 in experiment [10]. In experiment [2], this compound returned a composite z-score of -0.0536.
As to `O=C1NC(=O)C2C1C=CC(C(O)c1cc(C(F)(F)F)cc(C(F)(F)F)c1)N2Nc1ccc(Cl)cc1Cl` (stereo not given), the z-score in experiment [1] is -2.29 (inactive); in [3], 0.321 (inactive); in [4] it was 0.168 (inactive); in experiment [5], -1.6 (inactive); in experiment [6], 0.998 (inactive); in experiment [7], -1.41. The results for the z-score in experiment [8], in experiment [9] and in experiment [10] were 0.128 (inactive), -5.87 (inactive) and -2.22, respectively. This compound also showed a composite z-score in experiment [2] of 0.546.
Take `CCOC(=O)C[C@H]1[C@H](OC(=O)c2ccccc2-c2ccccc2)[C@@H](NC(=O)CC(C)C)c2cc(OCCCO)ccc2N1C(=O)c1ccc2ccccc2n1`: the z-score was -0.518 (inactive) in experiment [1]; 11.9 (active) in [3]; 1.64 (inactive) in [4]; -0.0722 (inactive) in experiment [5]; 0.598 (inactive) in [6]; -0.577 in experiment [7]. Moreover, the z-score in experiment [8] is -0.274 (inactive); in experiment [9], 1.15 (inactive); in [10], 1.51. In experiment [2], the composite z-score was -0.192.
As for `CN(C)CCCNC(=O)[C@@H]1c2ccccc2C(=O)N(CC23CC4CC(CC(C4)C2)C3)[C@H]1c1ccc(CO)cc1`, the z-score in [1] was 0.0377 (inactive); in experiment [3], 1.1 (inactive); in experiment [4] it was 0.964 (inactive); in experiment [5], 0.648 (inactive); in [6], 1.09 (inactive); in experiment [7] it was -0.245. Further, the z-score in [8] was -2.04 (inactive); in [9] it was -0.633 (inactive); in [10], -0.657. The composite z-score in experiment [2] was -0.262.
In the case of `C=CCN1C(=O)[C@@]2(O[C@@H](CCn3cc([C@H](O)c4ccccc4)nn3)[C@H]([Si](C)(C)c3ccc(OC)cc3)[C@H]2C)c2ccccc21`, the z-score is 0.508 (inactive) in [1]; 7.57 (inactive) in experiment [3]; 1.93 (inactive) in experiment [4]; 1.04 (inactive) in experiment [5]; 0.916 (inactive) in experiment [6]; 0.32 in experiment [7]. Further, the z-score is 0.997 (inactive) in [8], 0.99 (inactive) in experiment [9] and -1.6 in experiment [10]. This compound registered a composite z-score in [2] of 0.276.
For `CCCC[C@@H]1C[C@H]1[C@@H](NC(=O)c1ccccc1)c1ccc(Cl)cc1`, the z-score in [1] was -2.41 (inactive); in experiment [3] it was 1.72 (inactive); in experiment [4], 0.589 (inactive); in experiment [5], -0.573 (inactive); in experiment [6], 0.839 (inactive); in experiment [7] it was -0.584. Also, the z-score is -0.093 (inactive) in experiment [8], -0.505 (inactive) in experiment [9] and 1.86 in experiment [10]. In addition, the composite z-score in [2] is 0.233.
As for `CON(C)C(=O)C=C1C[C@@H](c2cccc(Cl)c2)O[C@@H](c2cccc(Cl)c2)O1`, the z-score is -0.511 (inactive) in experiment [1]; 9.13 (active) in experiment [3]; 2.17 (inactive) in experiment [4]; -1.24 (inactive) in experiment [5]; 1.47 (inactive) in experiment [6]; 0.178 in experiment [7]. Moreover, the z-score in experiment [8] is -0.0563 (inactive); in [9] it was -0.986 (inactive); in [10], 0.0304. Besides, the composite z-score in experiment [2] is -0.0035.
As for `CC(C)CN1C(=O)[C@@]2(c3ccc([N+](=O)[O-])cc3)CC(=O)N(CC34CC5CC(CC(C5)C3)C4)[C@@H]2c2ccc(CO)cc21`, the z-score in experiment [1] was 0.193 (inactive); in experiment [3] it was 1.17 (inactive); in [4], -0.377 (inactive); in experiment [5] it was 0.0846 (inactive); in experiment [6] it was -1.17 (inactive); in experiment [7], 2.01. For the same compound, the z-score in experiment [8] is -0.187 (inactive); in [9] it was -0.981 (inactive); in [10] it was -0.986. The composite z-score in experiment [2] is 0.129.
